# Shiga toxin inh: A qHTS for Small Molecule Inhibitors of Shiga Toxin. Vero cells, Shiga toxin protein synthesis inhibition reporter. inhibition, % at 38.7 µM. hit rate 9.2% among 290,000; in the data active = inhibition mostly above about 28%, no sharp cut-off; inactive = mostly below about 43%; note: 0% is about no effect
# Lassa entry inh: qHTS for Inhibitors of binding or entry into cells for Lassa Virus. Lassa virus pseudotype entry inhibition, cell reporter. Potency, µM (doses to about 37.9 µM), without a hit: at the top dose activity change, negative = inhibition, actives largely listed as inhibitors. hit rate 1.2% among 300,000; calls by dose curve; tested in HEK293 cells; note: potency is the fitted concentration of half-maximal effect; % is set by controls: 0 for no effect and ±100 for the full control effect; nearly all actives have a fitted effect of over 50% in size
# Cycloheximide cs: Cycloheximide Counterscreen for Small Molecule Inhibitors of Shiga Toxin | cell reporter, cycloheximide protein synthesis inhibition counterscreen | max response, % | hit rate 12% among 300,000 | AID 2314, 2010; in the data active = max response mostly above about 13%, no sharp cut-off; inactive = mostly below about 14%; note: read at 38.3 µM for the half of the compounds with a filed dose; 0% is about no effect
# Marburg entry inh: qHTS for inhibitors of binding or entry into cells for Marburg Virus | Marburg virus pseudotyped entry inhibition, cell reporter | Potency, µM (doses to about 37.8 µM), inactives show top-dose activity change, negative = inhibition, actives largely listed as inhibitors | AID 540276, 2011 | hit rate 1.8% among 300,000; calls by dose curve; tested in HEK293 cells; note: potency is the fitted concentration of half-maximal effect; % is set by controls: 0 for no effect and ±100 for the full control effect
# * = called active by the depositor; ? = inconclusive; . = no result shown; + = active, no number; ! = a repeat was not active; [ ] = remark or other dose. Hits are enriched below; roughly 12% of the tested compounds scored in any of these assays.
SMILES,Shiga toxin inh,Lassa entry inh,Cycloheximide cs,Marburg entry inh
Cc1sc(N/N=C/c2cccnc2)nc1-c1ccc(Cl)cc1,17,?,15*,?
O=C(Cc1ccc(-n2cccc2)cc1)N1CCc2ccccc21,47,0%,20*,?
COC(=O)c1cc(F)c(S(=O)(=O)N2CCN(S(=O)(=O)c3ccc4c(c3)OCCO4)CC2)cc1F,-5,.,-9,.
CC(C)(C)c1ccc(SCCc2cccnc2)cc1,110*,.,44*,.
CC(C)(CNc1ccc(S(=O)(=O)C(F)(F)F)cc1[N+](=O)[O-])N1CCOCC1,31*,-3%[46.1 µM],35*,-19%[46.1 µM]
CCCCOC(=O)/C=C/c1ccc(OC(=O)OC)c(OC(=O)OC)c1,-13,?,-2,11µM*
COc1ccc(OC)c(NC(=O)c2ccc(CSc3ncccn3)cc2)c1,29,-24%,3,-1%[46.1 µM]
CCC(C)NC(=O)c1ccc(C(=O)c2ccccc2)cc1 (stereo not given),71*,.,40*,.
N=C1C(c2nc3ccccc3s2)=C(O)CN1Cc1ccccc1,+,-16%,30*,?
Cc1ccc(C(=O)NCc2ccco2)cc1Br,12,-4%,1,6%
COc1cccc(-n2nnnc2SCC(=O)Nc2ccc3c(c2)OCCO3)c1,-19,-30%,-5,?
COc1ccc(-c2cc(C(=O)N/N=C(\C)c3cccnc3)c3ccccc3n2)cc1,53,-27%,12*,-20%
Cc1ccc(Cl)c(NC(=O)COC(=O)c2ccccc2C(=O)c2ccc(Cl)c([N+](=O)[O-])c2)c1Cl,-10,13µM*,-1,4.6µM*
C/C(=N/O)C(=O)NCCCNCCCN(C)C,.,.,.,5%[46.1 µM]
COc1ccc(NS(=O)(=O)c2ccc(I)cc2)cc1N1CCN(C)CC1,-5,.,-2,.
CCOC(=O)c1sc(NC(=O)c2ccco2)nc1-c1ccccc1,18,.,-2,.
O=C(Cc1ccccc1)Nc1sc2c(c1C(=O)Nc1ccc(Cl)cc1)CCCC2,38,14%[46.1 µM],31*!,.
Cc1c(NC(=S)Nc2cccc(Cl)c2)c(=O)n(-c2ccccc2)n1C,19,14%,7,15%[46.1 µM]
COc1cccc(N2CCN(c3ncnc4c3cnn4-c3ccc(C)cc3C)CC2)c1,41,.,17*,-4%
COc1cccc2cc(/C(=N/O)c3ccccc3)oc12,33,?,26*,-3%
Cc1ccc(S(=O)(=O)N2CCSCCSCCSCCSCC2)cc1,.,-13%,.,?
Nc1ccccc1-c1nnc(-c2ccccc2N)n1N,57*,?,38*,?
CC(C)(C)c1nnc(NC(=S)Nc2ccccc2)s1,115*,?,37*,?
O=C(COC(=O)CNC(=O)c1ccc(Cl)cc1Cl)NC1CCCCCCC1,.,?,.,14%[46.1 µM]
O=C(Nc1ccc2nc(SCc3ccccc3)sc2c1)c1cccc(F)c1,.,-21%[46.1 µM],.,27%[46.1 µM]
SMILES,Shiga toxin inh,Lassa entry inh,Cycloheximide cs,Marburg entry inh
Cc1ccc(NC(=O)CCc2c(C)nn(-c3ccc(N4CCCCC4)nn3)c2C)cc1,86*,6%[46.1 µM],53*,?
COc1ccc(Cn2c(SCc3cc(C)ccc3C)nc3cc(OC)c(OC)cc3c2=N)cc1,-6,6.5µM*,-2,4.6µM*
CCc1cccc2c(C(=S)N3CCCC3)c[nH]c12,20,.,15*,.
COCCCNC(=O)CCCn1c(=O)c2ccccc2n(CC(=O)Nc2ccc(C)cc2Cl)c1=O,.,12%[46.1 µM],.,20%[46.1 µM]
Brc1ccc(OCCCN2CCOCC2)cc1,30,8%,14*,12%
Cc1ccc(-c2nn(-c3ccccc3)cc2/C=N/NS(=O)(=O)c2ccccc2)cc1,39,?,36*,4%
N#Cc1ccccc1NC(=O)c1cc2c(=O)n3ccccc3nc2s1,.,3%[46.1 µM],.,?
CCOC(=O)c1[nH]c(C)c(C(=O)Nc2ccc3c(c2)OCCO3)c1C,52*,-3%,48*,22%
COC(=O)c1ccc(Nc2ncnc3c2cnn3-c2cccc(C)c2)cc1,9,.,10,.
CC1CN(C(=O)c2cc3cc(Br)ccc3[nH]2)CC(C)O1 (stereo not given),-4,1%,-2,5%
CCN(CC)C(=O)COc1ccc(-c2ccccc2)cc1,52,?,31*,3%
CC1CCN(Cc2c(C(=O)N/N=C/c3ccc(OC(C)C)cc3)nnn2-c2nonc2N)CC1,6,2%,5,?
COc1cc(OC)c(OC)cc1/C=C(\C#N)C(=O)NCc1cccs1,10,?,1,-27%[46.1 µM]
Cc1ccc(CSCCC(=O)NCCC2=CCCCC2)cc1,21,-24%,23*,38%
COc1ccc(OCCN2C(=O)NC3(CCc4ccccc4C3)C2=O)cc1 (stereo not given),-14,?,-1,8%
COc1ccc(C(=O)N2CCCC(Nc3ccc(C)c(C)c3)C2)cc1 (stereo not given),-8,.,-1,.
Cc1cc(C)nc(NC(N)=NC(C)c2ccccc2)n1 (stereo not given),-11,1%,-4,?
Cc1ccc(CNC(=O)c2ccccc2NC(=O)CN2CC(C)OC(C)C2)cc1 (stereo not given),1,6%,1,-20%[46.1 µM]
CC(=O)c1cccc(NC(=O)Nc2ccccc2)c1,62*,2%[46.1 µM],26*,?
COc1ccccc1Cc1nc2ccccc2nc1SCC(=O)N(C)c1ccc(F)cc1,.,12%[46.1 µM],.,.
CSc1nsc(SCc2ccc(Cl)cc2)n1,14,6%,14,-14%
CN1CCN(c2ncnc3c2cnn3-c2ccc(Cl)cc2)CC1,66*,.,42*,.
O=C(CN1C(=O)C2CC=CCC2C1=O)Nc1ccc(Br)cc1 (stereo not given),14,-14%,1,4%
CN(C(=O)COC(=O)COc1ccc(Cl)cc1)C1CCCCC1,-11,22%,-4,0%
Cc1cccc(-n2ncc3c(Nc4ccc(F)cc4)ncnc32)c1,52*,.,44*,.
COc1ccc(N2CCN(CCCNC(=O)c3nnc(Cc4ccccc4Cl)o3)CC2)cc1,.,-17%[46.1 µM],.,?
CCOC(=O)c1c(C)oc2c1c(C=NCCO)c(O)c1ccccc12,44,?,28*,?

# Screens: PubChem, National Center for Advancing Translational Sciences (NCATS)
